Anesthetic bind – binds horse apoferritin like a general anesthetic; Potency, µM (titrated, usually from 77.5 µM), inactives show at the top dose activity change, negative = displacement, hits mostly inhibitors; 350,000 compounds, 0.074% hits; AID 485281; P02791; apoferritin/1-aminoanthracene competitive binding, fluorescence; further: potency means the concentration at half of the fitted maximal effect; on the % scale 0 is the no-effect control and ±100 the full control effect; nearly all actives have a fitted effect of over 20% in size
Target sequence (P02791 2-175 limits assumed): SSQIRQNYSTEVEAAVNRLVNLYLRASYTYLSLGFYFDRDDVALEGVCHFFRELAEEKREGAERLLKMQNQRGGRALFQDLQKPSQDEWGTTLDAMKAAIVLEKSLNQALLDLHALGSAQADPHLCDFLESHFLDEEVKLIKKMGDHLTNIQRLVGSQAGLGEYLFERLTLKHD
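Horse-spleen apoferritin (10 uM) was mixed with 50% saturated 1-aminoanthracene in PBS, exposed to compounds for 10 min at room temperature, and read for fluorescence (ex 380 nm, em 535 nm). Competitive displacement was fitted with a four-parameter Hill equation.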
TRPV1 potentiator – potentiators of human vanilloid receptor 1 (TRPV1). potentiation, % at 8.33 µM. 320,000 compounds, 0.02% hits. TRPV1-expressing cells, Fluo-8 calcium influx, capsaicin EC20 potentiation. AID 540277; in the data active means potentiation above about 80%; inconclusive means between about 30% and that limit; further: 0% is about no effect
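TRPV1-expressing cells were cultured overnight at 35.5C and loaded with Fluo-8 calcium dye for 40 to 90 min at room temperature. After a 10 s baseline, compound was added and calcium influx was read kinetically for 3 min (ex 480/em 520 nm).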
CBFb RUNX1 block – inhibitors of human CBF-beta and RUNX1 interaction; 230,000 tested, under 10 active; Q01196+Q13951; AlphaScreen CBFb-His/RUNX1-biotin binding, biochemical; Potency, µM (series often up to 59.8 µM), without a hit: top-dose activity, negative = inhibition, hits mostly inhibitors; further: % of control where 0% means no effect
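Compounds were screened at multiple concentrations against a preformed CBF-beta(His)/RUNX1(biotin) complex (30 nM of each) for 15 min at room temperature, followed by 90 min with nickel and streptavidin beads and AlphaScreen reading.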
AT treatment – candidate therapy for ataxia-telangiectasia | AID 485349 | 320,000 compounds, 0.19% hits | Potency, µM (titrated, usually from 57.5 µM), without a hit: at the top dose activation, hits mostly activators | F2112 A-T fibroblasts, KAP-1 phosphorylation AlphaLISA; neocarzinostatin DNA damage 30 min before lysis; further: potency means the concentration at half of the fitted maximal effect; % of control where 0% means no effect; nearly all actives have a fitted effect of over 45% in size
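ATM-like activity read as KAP-1 phosphorylation via AlphaLISA donor/acceptor antibody pairs after lysis and 6 hr at 25C. Cells were ATM-null patient fibroblasts (F2112, hTERT), dosed 60 min, then exposed to the DSB inducer NCS for 30 min.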
TRPV1 agonist – agonists of human vanilloid receptor 1 (TRPV1); Q8NER1; activation, % at 8.33 µM; 320,000 compounds, 0.19% hits; TRPV1-expressing cells, Fluo-8 calcium influx, agonist mode; in the data active means activation above about 80%; inconclusive means between about 30% and that limit; further: 0% is about no effect
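Cells expressing TRPV1 were dye-loaded with Fluo-8 and read kinetically: 10 s baseline, 3 min after compound (agonist portion), then 2 min after EC20 capsaicin (allosteric enhancer portion). Calcium-bound dye fluorescence at 480/520 nm.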
* marks the source's active call; other numbers are inactive results; ? = inconclusive; · = no result given; [ ] = remark or other dose. Sampled rows, rich in hits. Any-hit rate of the full collection: about 0.39%. Unless noted, the call rests on the fitted dose curve; in most records, active means well fitted curve in the direction sought with a large enough effect; inconclusive means small, poorly fitted or top-dose-only effect, or another doubt; inactive means no such curve, though single readings can be large; an effect the other way counts as inactive or inconclusive.

SMILES	Anesthetic bind	TRPV1 potentiator	CBFb RUNX1 block	AT treatment	TRPV1 agonist
CCCCCCCCC(=O)N/N=C/c1ccccn1	13µM*	-8	-4%	-1%	19
O=C(CN1CCCCC1)Nc1nc(-c2ccccc2)cs1	-10%	6	·	-5%	?
CC1(C(=O)Nc2ccccc2)Cc2ccccc2C(=O)O1 (stereo not drawn)	?	6	-2%	-1%	0
O=C(CC1C(=O)NCCN1Cc1ccc(F)cc1)NC1CCCCCCC1 (stereo not drawn)	16µM*	0	·	-11%	0
Cc1cc(C(=O)N/N=C/c2cccc([N+](=O)[O-])c2)c(C)n1-c1ccccc1	-12%	6	-5%	0%	89*
CC(C)[C@H](N)C(=O)N[C@@H](CCC(N)=O)C(=O)NCC(=O)N[C@@H](CCC(=O)O)C(=O)N[C@@H](CCC(=O)O)C(=O)N[C@@H](CO)C(=O)N[C@@H](CC(N)=O)C(=O)N[C@@H](CC(=O)O)C(=O)N[C@@H](CCCCN)C(=O)O	10%	·	4%	·	·
COc1cccc(OC)c1C(=O)NC(=O)Nc1c(C)cccc1C	-4%	1	·	3.5µM*	-1
CCNS(=O)(=O)c1ccc(C)cc1	·	·	-3%[21.7 µM]	·	·
O=C(Nc1ccccc1)c1cnc2ccccc2n1	-2%	-23	6%	4%	?
COc1cc(OC)cc(-c2nnc3n2N=C(c2ccc(OC)cc2OC)CS3)c1	-21%	·	-29%	·	·
C=CCC(C)(O)c1cccc(Br)c1 (stereo not drawn)	·	·	5%	·	·
Cc1cc([N+](=O)[O-])ccc1NCc1ccc2ccccc2c1	?	-5	0%	8%	4
CN1CCc2ccc3c4c2[C@]1(C)Cc1cccc(c1-4)OCO3	3%	·	·	·	·
NCCOc1ccc(C23CC4CC(CC(C4)C2)C3)cc1	11µM*	0	4%	-9%	19
COc1ccccc1C(=O)NC(=O)Nc1cccc(Cl)c1	1%	-4	·	3.5µM*	1
CNC(=S)N/N=C/c1ccc2c(c1)OCCO2	5%	3	-4%	3.5µM*	-8
O=C(CC1C(=O)NCCN1CC1CCCCC1)NCc1cccc(F)c1F (stereo not drawn)	?	-6	2%	3%	2
CC(C)[C@H](N)c1nnc(SCc2ccc(Cl)cc2)o1	-13%	-24	6%	0%	11
N#C/C(=C/c1ccc(F)cc1)C(N)=S	-8%	0	-7%	3.5µM*	-5
CC(=O)c1ccc(NS(=O)(=O)c2ccc(CC(C)C)cc2)cc1	35µM*	19	-4%	·	-11
CCCCc1ccc(NC(=S)N2CCC(O)CC2)cc1	-17%	14	6%	1%	85*
Cc1nc(C)c(-c2ccc(SCC(=O)Nc3ccc(F)cc3F)nn2)s1	-10%	0	·	10%	8
CC12CCC(C(=O)NNc3ccc([N+](=O)[O-])cc3)(OC1=O)C2(C)C (stereo not drawn)	-1%	-16	9%	10µM*	-1
Oc1ccccc1N=Cc1c(O)ccc2ccccc12	?	-6	-22%	?	97*
N#Cc1ccc(NC(=O)CCc2ccc(S(=O)(=O)N3CCOCC3)cc2)cc1	1%	-8	4%	·	102*
SMILES	Anesthetic bind	TRPV1 potentiator	CBFb RUNX1 block	AT treatment	TRPV1 agonist
Cc1ccc(CNC(=O)c2cc(COc3c(F)cccc3F)on2)s1	13µM*	-17	22%	0%[11.5 µM]	19
CSCC[C@H](NC(=O)[C@H](CC(C)C)NC(=O)CCNC(=O)[C@@H](NC(=O)[C@H](Cc1ccccc1)NC(=O)[C@H](CO)NC(=O)[C@@H](N)CC(=O)O)C(C)C)C(N)=O	-6%	·	-3%	·	·
CC(C)(c1ccccc1)c1ccc(OCCCNCCO)cc1	11µM*	-2	0%	-7%	3
Cn1nc(CC(=O)Nc2ccc3c(c2)OCCO3)c2ccccc2c1=O	4%	81*	3%	-5%	4
CCC(CC)C(=O)OCC(=O)NC12CC3CC(CC(C3)C1)C2	6.3µM*	-16	-1%	-6%	20
O=C(NCc1ccccc1)c1csc(-c2cccnc2)n1	-7%	-19	7%	2%	20
O=C(/C=C/c1cccs1)N1CCC2(CC1)Oc1ccc(F)cc1C(=O)C21CC(c2ccc(Cl)cc2)=NO1 (stereo not drawn)	-6%	?	16%	-14%	-1
O=C(/C=C/c1cccs1)Nc1ccncc1	-7%	-17	-5%	-1%	?
COc1ccc2c(c1)C(C)CC(C)(C)N2C(=O)CSc1ncn[nH]1 (stereo not drawn)	-22%	·	4%	20µM*	·
COc1ccccc1C1(O)CCN(CCCn2c3ccccc3c3ccccc32)CC1	0%	·	3%	·	·
CCCCCCSc1cc(-c2nc3cnccn3c2NCc2ccccc2)ccc1OC	·	6	·	18µM*	28
CN(C)S(=O)(=O)c1cccc(C(=O)N=C2N=C3C=CC(Cl)=CN3Cc3ccccc32)c1	-4%	12	9%	0.71µM*	0
O=C(Cl)c1cccc([N+](=O)[O-])c1	·	·	-1%[21.7 µM]	·	·
CCCCNC(=O)CCc1c(C)nc2c(c(C)nn2-c2ccccc2)c1C	0%	-1	·	-5%	94*
OCC1=C[C@@H](O)[C@@H]2C=CO[C@@H](OC3O[C@H](CO)[C@@H](O)[C@H](O)[C@H]3O)[C@H]12 (stereo partly drawn)	4%	·	9%	·	·
C=C1C2(C(=O)Nc3nccs3)CCC(C2)C1(C)C (stereo not drawn)	7.9µM*	10	0%	-14%	3
Cc1ccc(Oc2ccc(NC(=O)Cn3ccsc3=N)cc2)cc1	13µM*	3	1%	2%	6
CC1(C(=O)Nc2cccc(C(F)(F)F)c2)Cc2ccccc2C(=O)O1 (stereo not drawn)	16µM*	·	·	·	·
COc1ccc(CCNC(=O)NC(C(F)(F)F)C(F)(F)F)cc1OC	-2%	8	8%	-1%	3
COC(=O)[C@H](COC(C)(C)C)NC(=O)O[C@@H]1C(=O)c2cc(OC)ccc2O[C@H]1c1cccc(OC)c1	·	·	-7%	·	·
O=C(NS(=O)(=O)c1ccc(F)cc1)O[C@@H]1C(=O)c2cc(Br)ccc2O[C@H]1c1ccc2c(c1)OCO2	·	·	10%	·	·
Cc1cccc(-c2noc(CCC(=O)Nc3ccc(C(N)=O)cc3)n2)c1	7%	4	0%	-15%	81*
CCCCCCCCCCCCCCCCOC[C@H](COP(=O)([O-])OCC[N+](C)(C)C)OC(=O)CCCCCCCC(=O)O	-13%	·	-7%	·	·

High-throughput results: PubChem, National Center for Advancing Translational Sciences (NCATS)
